The source made the active and inactive calls. Cut-off read from the data, not from the text of the source: active = fold change permeability below about 0.7 or above about 1.3; inactive = in between.
assay: compounds altering in vitro BBB leakiness – cell-based, FITC-avidin fluorescence, HTS, primary screen (AID 1963498); conditions: brain endothelial barrier, actives lie on both sides; note: test concentration not given here

| SMILES | fold change permeability |
| --- | --- |
| NCCS | 0.9 (inactive) |
| CC1(C)CCC2=C(O1)c1ccccc1C(=O)C2=O | 1.8 (active) |
| CCO/C([O-])=N/c1c[n+](N2CCOCC2)no1 | 0.8 (inactive) |
| C[C@]12CCC(=O)C=C1C=C[C@@H]1[C@@H]2CC[C@@]2(C)[C@H]1CC[C@@]21CCC(=O)O1 | 1.1 (inactive) |
| CCCCS(=N)(=O)CCC(N)C(=O)O (centres undefined) | 1.1 (inactive) |
| CCCC(CCC)C(=O)O | 1.1 (inactive) |
| COc1cc(O)c(C)c(O)c1C(=O)CCc1ccccc1 | 1.8 (active) |
| CC(=O)NCCc1c[nH]c2ccc(O)cc12 | 1.1 (inactive) |
| Cc1nc2ccc(NC(=O)Nc3ccnc4cccnc34)cc2o1 | 1.4 (active) |
| CCCC(C(=O)OCCN(CC)CC)(c1ccccc1)c1ccccc1 | 1.2 (inactive) |
| CC(=O)Nc1ccc(C(=O)Nc2ccc(F)cc2N)cc1 | 0.8 (inactive) |
| O=C(O)C1=CCCN(CCON=C(c2ccccc2)c2ccccc2)C1 | 1.1 (inactive) |
| O=[N+]([O-])c1ccc(CNc2nc(NCc3cccc(C(F)(F)F)c3)nc3nc[nH]c23)cc1 | 1.3 (active) |
| NC(=Nc1ccc(OCCCCCOc2ccc(N=C(N)c3ccccc3)cc2)cc1)c1ccccc1 | 1 (inactive) |
| CNC1(C)C2CCC(C2)C1(C)C (centres undefined) | 0.8 (inactive) |
| CNCCCC1c2ccccc2C=Cc2ccccc21 | 1.1 (inactive) |
| OCc1ccc(-c2nn(Cc3ccccc3)c3ccccc23)o1 | 2 (active) |
| COc1nc(C)cnc1NS(=O)(=O)c1cccnc1-c1ccc(-c2nnco2)cc1 | 1.4 (active) |
| O=C(O)/C=C1\CCCc2ccccc2C1O (centres undefined) | 0.8 (inactive) |
| CC[C@@]1(O)C(=O)OCc2c1cc1n(c2=O)Cc2cc3c(CN(C)C)c(O)ccc3nc2-1 | 1 (inactive) |

| SMILES | fold change permeability |
| --- | --- |
| Cc1cc(NC2CCCCC2)nc(-n2nc(C)cc2C)n1 | 1.3 (active) |
| O=C(O)c1ccc(-c2ccc(/C=C3\SC(=S)N(Cc4ccccc4)C3=O)o2)cc1 | 2 (active) |
| O=[N+]([O-])c1ccc(CSc2ncnc3c2ncn3[C@@H]2O[C@H](CO)[C@@H](O)[C@H]2O)cc1 | 0.8 (inactive) |
| O=C(O)C1CCCNC1 (centres undefined) | 1.3 (active) |
| NC1(C(=O)O)CCCCC1 | 1 (inactive) |
| O=C1S/C(=C\c2ccc(OCc3ccc(B(O)O)cc3)cc2)C(=O)N1Cc1ccc(F)cc1 | 1.2 (inactive) |
| O=C(O)CCc1ccc(-c2ccc(Br)cc2)n1-c1ccccc1C(F)(F)F | 1.2 (inactive) |
| NO | 1.1 (inactive) |
| CC(C(=O)O)c1ccc(C(=O)c2cccs2)cc1 (centres undefined) | 0.8 (inactive) |
| CC(C)C(=O)c1c(C(C)C)nn2ccccc12 | 1.3 (active) |
| NC(=O)c1ccc(OCCCN2C[C@H]3CCC[C@H]3C2)cc1 | 0.8 (inactive) |
| CC(=O)Oc1cc(C(C)C)c(OCCN(C)C)cc1C | 0.8 (inactive) |
| Cc1ccc(C(=O)Nc2cnc(N3CCC(C(N)=O)(N4CCCCC4)CC3)c(C(=O)O)c2)cc1 | 1 (inactive) |
| Cc1cc(Nc2cc(N3CCN(C)CC3)nc(Sc3ccc(NC(=O)C4CC4)cc3)n2)n[nH]1 | 1.6 (active) |
| N#C/C(=C\c1ccc(-c2cc(Cl)ccc2Cl)o1)C(=O)Nc1cccc2ncccc12 | 2.1 (active) |
| CCN(CC)CCOC(=O)C1(C2CCCCC2)CCCCC1 | 1.6 (active) |
| O=C(NCCc1nccs1)c1cnc2c(SSc3cccc4cc(C(=O)NCCc5nccs5)cnc34)cccc2c1 | 0.7 (active) |
| COc1cc2c(cc1O)[C@@H](Cc1ccc(O)c(Oc3ccc(C[C@@H]4c5cc(OC)c(OC)cc5CCN4C)cc3)c1)N(C)CC2 | 1.6 (active) |
| CN1C[C@H](C(=O)N[C@]2(C)O[C@@]3(O)[C@@H]4CCCN4C(=O)[C@H](Cc4ccccc4)N3C2=O)C[C@@H]2c3cccc4[nH]cc(c34)C[C@H]21 | 1.4 (active) |
